Bioassay records (PubChem BioAssay)
PI4K2A block = inhibitors of human PI4K2A; Q9BTU6; purified PI4K2A, ADP-Glo luminescence, 1 h; active compounds read low; activity change, negative = inhibition, % at 76.9 µM; 0.13% of 420,000 active; AID 1346378; in the data active means activity change below about -50%; inconclusive means mostly about -30% to -49%;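 further: -100% = wells without enzyme as full effect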
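Compounds are screened against recombinant PI4K2A using PI as substrate and ATP, the latter dispensed at 300 microM. Reactions run one hour at ambient temperature before ADP-Glo detection; full inhibition defined by wells lacking enzyme.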
Pol kappa inh = inhibitors of human DNA polymerase kappa | Q9UBT6 | purified Pol kappa, fluorescent DNA synthesis assay, 10 min | Potency, µM (top dose mostly 107 µM), inactives show top-dose activity, negative = inhibition, hits mostly inhibitors | 0.53% of 400,000 active | AID 588579; further: potency means the concentration at half of the fitted maximal effect; on the % scale 0 is the no-effect control and ±100 the full control effect
Target sequence (Q9UBT6 whole entry, looked up): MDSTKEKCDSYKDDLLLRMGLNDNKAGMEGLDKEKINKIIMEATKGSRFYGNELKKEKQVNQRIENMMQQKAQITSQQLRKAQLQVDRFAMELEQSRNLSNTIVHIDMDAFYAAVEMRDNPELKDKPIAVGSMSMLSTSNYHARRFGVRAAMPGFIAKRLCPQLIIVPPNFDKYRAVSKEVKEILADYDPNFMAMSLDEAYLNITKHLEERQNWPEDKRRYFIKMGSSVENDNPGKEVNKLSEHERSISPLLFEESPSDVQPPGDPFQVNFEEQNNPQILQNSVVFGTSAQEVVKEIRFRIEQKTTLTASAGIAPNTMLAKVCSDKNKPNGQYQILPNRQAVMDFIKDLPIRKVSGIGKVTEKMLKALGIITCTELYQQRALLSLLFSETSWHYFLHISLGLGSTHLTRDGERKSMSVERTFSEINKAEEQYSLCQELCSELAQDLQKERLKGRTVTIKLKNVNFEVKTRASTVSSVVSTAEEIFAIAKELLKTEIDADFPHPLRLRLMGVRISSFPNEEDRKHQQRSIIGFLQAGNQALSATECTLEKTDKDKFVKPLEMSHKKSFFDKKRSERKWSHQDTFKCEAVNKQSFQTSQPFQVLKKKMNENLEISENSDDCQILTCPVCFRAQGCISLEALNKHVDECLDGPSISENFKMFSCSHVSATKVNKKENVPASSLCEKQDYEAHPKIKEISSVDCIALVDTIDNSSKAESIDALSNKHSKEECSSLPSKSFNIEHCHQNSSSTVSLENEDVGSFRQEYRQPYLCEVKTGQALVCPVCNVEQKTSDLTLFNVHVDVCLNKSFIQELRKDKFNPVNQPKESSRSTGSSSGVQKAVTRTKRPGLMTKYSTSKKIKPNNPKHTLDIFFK
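First, compounds were pin-transferred onto 10 nM Pol kappa. After 15 min at room temperature, substrate was added to 50 nM final. Fluorescence was then measured kinetically at 0 and 10 min.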
PI5P4K alpha inh = PI5P4K alpha (human) kinase inhibition; max response, %; P48426; 1.2% of 330,000 active; PI5P4Kalpha enzyme, ADP-Glo luminescence, 60 min; active compounds read low; active means max response of -50% or lower; inconclusive means between -30% and -50%; inactive means -30% or higher; further: value at the top dose of about 77 µM; on the % scale 0 is the no-effect control and ±100 the full control effect
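qHTS, 1536-well: enzyme/substrate mix, compound by pin tool, 5 microM ATP final; RT 60 min; ADP-Glo reagents 1 (45 min) then 2 (30 min); luminescence.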
POLH inh = DNA polymerase eta (human) inhibition. Q9Y253. 1.2% of 390,000 active. recombinant Pol eta, fluorescent DNA replication assay. Potency, µM (series often up to 114 µM), inactives show at the highest dose activity change, negative = inhibition, actives largely listed as inhibitors; further: potency means the concentration at half of the fitted maximal effect; on the % scale 0 is the no-effect control and ±100 the full control effect
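Pol eta (10 nM) was preincubated with compounds for 15 min at room temperature, after which fluorescent replication substrate (50 nM final) was added to start the reaction. Fluorescence was read kinetically at 0 and 10 min.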
Pol iota inh = inhibitors of human DNA polymerase iota | Pol iota fluorescent replication assay, 10 min | Potency, µM (top dose mostly 115 µM), inactives show at the highest dose activity, negative = inhibition, hits mostly inhibitors | 1% of 390,000 active | AID 588590; further: potency means the concentration at half of the fitted maximal effect
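Fluorescent replication assay read twice, at 0 min and 10 min after adding 50 nM (final) substrate. Enzyme (10 nM) and compounds were first incubated 15 min at room temperature; enzyme-free buffer wells were negative controls.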
POLB inh = inhibitors of human DNA polymerase beta; P06746; Pol beta primer extension/strand displacement, fluorescence kinetic; Potency, µM (doses to about 114 µM), for inactives: at the top dose activity change, negative = inhibition, usual class: inhibitors; 1.3% of 340,000 active; further: potency means the concentration at half of the fitted maximal effect; on the % scale 0 is the no-effect control and ±100 the full control effect
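Kinetic readout of DNA synthesis with strand displacement by Pol beta. Compound and 10 nM enzyme sit 15 min at room temperature; 50 nM substrate starts the reaction, read immediately and at 10 min.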
ADP-Glo counter = interferes with ADP-Glo detection without enzyme present; ADP-Glo detection counter-screen, luciferase luminescence, no enzyme; shares compounds with PI5P4K alpha inh; 1,100 tested, under 10 active; Potency, µM (series often up to 76.9 µM), without a hit: top-dose activity change, negative = inhibition, actives largely listed as inhibitors; AID 743285
Numbers without * were called inactive; ! = not active in a repeat; [ ] = remark or other dose. Most compounds without a hit are left out; they make up all but 2.8% or so of the library. Unless noted, the call rests on the fitted dose curve; in most records, active means well fitted curve in the direction sought with a large enough effect; inconclusive means small, poorly fitted or top-dose-only effect, or another doubt; inactive means no such curve, though single readings can be large; an effect the other way counts as inactive or inconclusive.

Screening O=C(Cc1ccccc1Cl)NO returned Pol kappa inh 7.1% and Pol iota inh -9.4%.
O=C(CSc1ncnc2sc3c(c12)CCCC3)Nc1ccc(Oc2ccccc2)cc1 was read as PI4K2A block -2.9.
`CCOc1ccc(/C=C2\SC(=S)N(C)C2=O)cc1OC` gave PI4K2A block -12.2, Pol kappa inh 9.8%, PI5P4K alpha inh -0.2, POLH inh -11.3%, Pol iota inh 17.5% and POLB inh -7.4%.
Screening CC[C@]1(c2ccccc2)NC(=O)NC1=O returned Pol kappa inh -3.5%[12 µM].
CCc1cc(=O)oc2cc(C)c(CN3CCCCC3)c(O)c12 was read as PI4K2A block inconclusive, Pol kappa inh 17.8µM*, PI5P4K alpha inh -63.5*, POLH inh 14.1µM*, Pol iota inh 7.94µM*, POLB inh 8.91µM* and ADP-Glo counter -1.5%.
For COc1ccc(OC)c(/C=C/c2ccc3ccccc3[n+]2C)c1 the results were Pol kappa inh -11.2% and Pol iota inh 25.6%.
Screening CCOC(=O)C1CCN(c2nc(C)cc(C)c2C#N)CC1 returned PI4K2A block 2.5, Pol kappa inh -3.3%, PI5P4K alpha inh 0.2, POLH inh -5.4%, Pol iota inh 17.7% and POLB inh 0.7%.
COc1ccccc1CNc1nc(NCc2ccc(C)cc2C)c2sccc2n1 was read as PI4K2A block 0.4 and ADP-Glo counter -6.4%.
`CCCCNC(=O)C[C@H]1C[C@@]2(C(=O)OC)C(=C[C@H](C(C)C)O[C@@H]2C2CC2)N(CCc2ccc(OC)c(OC)c2)C1=O` gave PI4K2A block -2.0.
`O=C(Nc1ccc2c(c1)OCCO2)c1ccccc1F` gave PI4K2A block -21.1, Pol kappa inh -9.5%, PI5P4K alpha inh -52.1*, POLH inh -16.7%, Pol iota inh inconclusive, POLB inh -1.2% and ADP-Glo counter -24.1%.
For COc1cccc(CNc2nc(NC(C)C)nc3ccsc23)c1 the results were PI4K2A block -4.3 and ADP-Glo counter 2.3%.
Screening O=C(CSc1nc2c(cnn2-c2cccc(Cl)c2)c(=O)[nH]1)NCC1CCCO1 (stereo not drawn) returned PI4K2A block -2.2, Pol kappa inh 1.3%, POLH inh -15.7%, Pol iota inh 23.3% and ADP-Glo counter -6.0%.
For Cc1ccc(-c2csc(NC(=O)c3ccccc3Cl)c2C(=O)O)cc1 the results were PI4K2A block -0.3, Pol kappa inh -2.1%, PI5P4K alpha inh -54.6*, POLH inh -14.3%, Pol iota inh 22.1%, POLB inh -8.0% and ADP-Glo counter 4.3%.
For O=C(COc1ccccc1Cl)c1ccc[nH]1 the results were PI4K2A block -4.8, Pol kappa inh -21.1%, PI5P4K alpha inh -51.1*, POLH inh -17.8%, Pol iota inh inconclusive, POLB inh 11.2µM* and ADP-Glo counter -1.4%.
Screening O=C(CC1NCCC[C@H]1O)Cn1cnc2cc(Br)c(Cl)cc2c1=O (stereo partly drawn) returned Pol kappa inh -2.6%[19.4 µM].
Screening COc1cccc(Nc2nnc(SCC(=O)Nc3sccc3C(N)=O)s2)c1 returned PI4K2A block 7.7, Pol kappa inh -20.3%, PI5P4K alpha inh -52.2*, POLH inh -20.4%, Pol iota inh inconclusive, POLB inh 4.5% and ADP-Glo counter 6.5%.
CCC(=O)c1ccc(OCC(=O)N2CCN(S(=O)(=O)c3ccc(Cl)s3)CC2)cc1 was read as PI4K2A block -8.3, Pol kappa inh inconclusive, PI5P4K alpha inh -53.6*, POLH inh 44.7µM*, Pol iota inh inconclusive and ADP-Glo counter -11.3%.
Screening Cc1cccc(CCNC(=O)C2CCC(CNS(=O)(=O)c3ccccc3)CC2)c1 (stereo not drawn) returned PI4K2A block -0.8, Pol kappa inh -8.8%[60.1 µM], POLH inh -13.3%, Pol iota inh -3.1% and POLB inh -5.1%.
`C=CCNC(=O)c1ccc2c(=O)n(CCCN3CCCC3=O)c(=S)[nH]c2c1` gave PI4K2A block 0.6, Pol kappa inh -3.8%, PI5P4K alpha inh -17.3, POLH inh -2.8%, Pol iota inh 128.2% and POLB inh 8.2%.
Screening O=C(c1cnn(C(=O)COc2ccc(Cl)cc2)c1)c1ccccc1O returned PI4K2A block 3.9, Pol kappa inh -17.4%, PI5P4K alpha inh inconclusive, POLH inh inconclusive, Pol iota inh -1.2% and POLB inh inconclusive.
For OCCCNc1cc(-c2ccnc(Nc3cccc(Cl)c3)n2)ccn1 the results were PI4K2A block -4.8, Pol kappa inh -12.3%, PI5P4K alpha inh -51.4*, POLH inh -4.9%, Pol iota inh -3.3%, POLB inh 3.8% and ADP-Glo counter 4.6%.
Cc1ccc2c(c1)N(CC(=O)N1CCCCCC1)C(=O)C(C)O2 (stereo not drawn) was read as PI4K2A block -0.7, Pol kappa inh 2.7%, PI5P4K alpha inh -73.1*, POLH inh -1.4%, Pol iota inh 42.0%, POLB inh 19.7% and ADP-Glo counter 2.8%.
`CCCNc1c(F)c(F)c2c(C)c3ccccc3nc2c1F` gave PI4K2A block -17.0, Pol kappa inh 79.4µM*, PI5P4K alpha inh -66.0*, POLH inh -7.7%, Pol iota inh 7.94µM*, POLB inh -11.5% and ADP-Glo counter -14.2%.
Screening NC(=O)c1ccsc1NC(=O)COC(=O)c1ccccc1F returned PI4K2A block 8.8, Pol kappa inh -2.7%, PI5P4K alpha inh -54.3*, POLH inh -6.7%, Pol iota inh 79.4µM* and ADP-Glo counter -10.4%.
